# “And” between values parts separate entries of the source, which are not always exact repeats. Identical values can stand only once. The whole screen tested about 360,000 compounds, of which about 1,600 (0.44%) were called active.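 How the source made its calls: active means every replicate showing at least 50% inhibition; inconclusive means mean inhibition at least 50% but not in every replicate; inactive means the rest.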 Many of the other results were omitted from the sample, so actives are more common in it than they were. Some structures have more than one record in an assay (separate samples or runs), and their calls can disagree.
# Molecular target: DNA repair protein RAD52 homolog (Homo sapiens) (UniProt P43351)
# Assay: RAD52 DNA annealing inhibitors, primary screen, biochemical, FRET, single point, set 2 (AID 651710)
# Settings: recombinant RAD52 DNA annealing, FRET fluorescence; at 18.7 µM; stronger effect = higher value
# Chain of DNA repair protein RAD52 homolog (Homo sapiens) (P43351 whole entry, looked up): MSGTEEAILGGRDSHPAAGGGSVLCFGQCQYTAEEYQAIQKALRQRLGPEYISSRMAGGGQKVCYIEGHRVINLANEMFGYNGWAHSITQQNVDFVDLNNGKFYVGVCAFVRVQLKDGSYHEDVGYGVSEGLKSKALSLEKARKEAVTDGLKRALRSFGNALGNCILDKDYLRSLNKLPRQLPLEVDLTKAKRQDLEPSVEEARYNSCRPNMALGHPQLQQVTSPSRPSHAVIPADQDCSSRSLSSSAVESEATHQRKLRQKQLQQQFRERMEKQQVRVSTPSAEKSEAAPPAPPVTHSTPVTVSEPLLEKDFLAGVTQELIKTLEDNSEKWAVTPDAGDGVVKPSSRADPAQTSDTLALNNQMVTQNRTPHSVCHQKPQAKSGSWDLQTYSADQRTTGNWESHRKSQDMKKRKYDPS
row,Compound,inhibition
1,CC(C)NC(=O)Nc1ccc2c(c1)CC(=O)N([C@H](C)CO)C[C@H](C)[C@@H](CN(C)C(=O)Nc1ccc(F)cc1)O2,16.5% (inactive)
2,Cc1nc(N=C(N)N)nc2c(C)cccc12,81.9% (active)
3,CO[C@H]1CN(C)C(=O)c2cc(NC(=O)NC(C)C)ccc2OC[C@H](C)N(C(=O)CN(C)C)C[C@H]1C,-12.8% (inactive)
4,CO[C@H]1CN(C)C(=O)c2cc(NC(=O)Nc3ccccc3F)ccc2OC[C@H](C)N(C)C[C@H]1C,4.64% (inactive)
5,C[C@H]1CN([C@@H](C)CO)C(=O)CCCn2nncc2CO[C@@H]1CN(C)C(=O)Nc1ccc(N2CCN(C)CC2)cc1,60.1% (active) and 24.7% (inactive)
6,COc1cccc(-c2cnc3c(c2)C(=O)N([C@@H](C)CO)C[C@@H](C)[C@H](CN(C)C(=O)CN(C)C)O3)c1,18.6% (inactive)
7,Clc1ccc2nc(-c3ccccc3)nc(C(Cl)Cl)c2c1,-10.7% (inactive)
8,CC(C)NC(=O)N(C)C[C@H]1Oc2ccc(N(C)C)cc2C(=O)N([C@@H](C)CO)C[C@H]1C,-18.9% (inactive)
9,Cc1noc(C)c1S(=O)(=O)N(C)C[C@H]1Oc2ccc(NC(=O)CCN3CCOCC3)cc2CC(=O)N([C@H](C)CO)C[C@H]1C,-2.41% (inactive)
10,CCN(CC)CCN(C(=O)c1ccc2c(c1)CCCC2)c1nc2c(OC)cccc2s1,53.9% (active)
11,COCC(=O)N1CC(=O)N2[C@H](CO)[C@@H](c3ccc(-c4ccncc4)cc3)[C@H]2C1,-7.77% (inactive)
12,CC(=O)Nc1cc(-c2ccc(N3CCN(C)CC3)cc2)cn2c(-c3ccc(F)cc3)cnc12,18% (inactive)
13,O=C(CCC(=O)Nc1ccccc1)N/N=C/c1ccccc1F,-7.35% (inactive)
14,COc1ccc(-n2nnnc2SCC(=O)c2ccc(OC)c(OC)c2)cc1,-22.4% (inactive)
15,C[C@@H]1CN([C@@H](C)CO)C(=O)Cc2cc(NC(=O)Nc3ccc4c(c3)OCO4)ccc2O[C@H]1CN(C)S(=O)(=O)c1ccccc1,2.34% (inactive)
16,COc1ccccc1C#Cc1ccc([C@@H]2[C@H](CO)N3CCCCN(C(=O)C4CC4)C[C@@H]23)cc1,38.4% (inactive)
17,CN1CCC[C@@H]1CCO[C@](C)(c1ccccc1)c1ccc(Cl)cc1,27.4% (inactive)
18,CC1CN(c2nc(Nc3ccccc3)nc(N)c2[N+](=O)[O-])CC(C)O1 (centres undefined),-8.87% (inactive)
19,CN(C)CCNC(=O)c1cccc(-c2cnc3c(NC=O)cc(-c4cccc(C(F)(F)F)c4)cn23)c1,67% (active)
20,CO[C@H]1CN(C)C(=O)c2ccc(NC(C)=O)cc2OC[C@H](C)N(CC2CC2)C[C@@H]1C,5.82% (inactive)
21,Cc1cccc(-c2nc3ccc(C(=O)NCCN4CCN(C)CC4)cc3nc2-c2cccc(C)c2)c1,68% (active)
22,Cc1ccccc1S(=O)(=O)NCC[C@@H]1CC[C@@H](NS(=O)(=O)c2ccccc2C)[C@@H](CO)O1,-0.528% (inactive)

row,Compound,inhibition
1,O=C(Cc1ccccn1)N[C@@H]1CC[C@H](CCn2cc(-c3ccc(F)cc3)nn2)O[C@@H]1CO,-0.234% (inactive)
2,COc1ccc(C#Cc2ccc3c(c2)[C@]2(C(=O)N3)[C@H](c3ccccc3OCCO)N3[C@H](c4ccccc4)[C@H](c4ccccc4)OC(=O)[C@H]3[C@@H]2C(=O)N2CCCCCCC2)cc1,55.6% (active)
3,COc1ccc2c3c(n(C)c2c1)[C@@H](CO)NCC31CCN(CC2CCCC2)CC1,37.5% (inactive)
4,CC(C)NC(=O)N(C)C[C@H]1OCCCC[C@H](C)Oc2ccc(NC(=O)Nc3ccc(C(F)(F)F)cc3)cc2C(=O)N([C@H](C)CO)C[C@@H]1C,-13.2% (inactive)
5,C=Cn1cc[n+](CC(=O)c2ccc(OC)c(OC)c2)c1,98% (active)
6,CO[C@H](CN(C)S(=O)(=O)c1ccc(C)cc1)[C@@H](C)CN(Cc1ccccc1Cl)[C@@H](C)CO,-2.08% (inactive)
7,C[C@@H]1CCCCO[C@@H](CN(C)S(=O)(=O)c2ccc(F)cc2)[C@@H](C)CN([C@@H](C)CO)C(=O)c2cc(NS(=O)(=O)c3cccs3)ccc2O1,-29.4% (inactive)
8,Cc1onc(-c2ccccc2)c1C(=O)N=C(N)c1ccc(Cl)cc1,-19.5% (inactive)
9,CO[C@@H]1CN(C)C(=O)c2cc(NC(=O)Nc3ccc4c(c3)OCO4)ccc2OC[C@@H](C)NC[C@@H]1C,-75.6% (inactive)
10,O=C(C[C@@H]1CC[C@@H]2[C@H](COC[C@@H](O)CN2S(=O)(=O)c2ccccc2)O1)NCC1CCCCC1,91% (active)
11,COc1ccc(-c2ccc3c(c2)[C@@H]2[C@@H](CCN2C(=O)NC2CCCC2)[C@@H](CO)N3C)cc1,-19% (inactive)
12,CN(C)C(=O)c1cccc(-c2cnc3c(NC=O)cc(-c4ccc(C(=O)N5CCOCC5)cc4)cn23)c1,-29% (inactive)
13,Cc1cccc(NC(=O)NC2(C)CCS(=O)(=O)C2)c1 (centres undefined),-1.1% (inactive)
14,CCCC#Cc1cnc2c(c1)C(=O)N([C@H](C)CO)C[C@H](C)[C@@H](CN(C)Cc1ccccc1)O2,-1.46% (inactive)
15,COc1ccccc1C(=O)N1O[C@]23C=C[C@]14C[C@@H](O)CC[C@]4(C)C2CC[C@]1(C)[C@@H]([C@H](C)/C=C/[C@H](C)C(C)C)CC[C@H]13 (some centres undefined),-15.6% (inactive)
16,COc1ccc(NC(=O)C2Cc3c(-c4cccc(NC(C)=O)c4)ccnc3O2)cc1OC (centres undefined),-0.756% (inactive)
17,O=C1CN(S(=O)(=O)c2ccccc2)C[C@H]2[C@H](c3ccc(C4=CCCC4)cc3)[C@@H](CO)N12,-19.1% (inactive)
18,Clc1ccccc1Nc1nc(NCc2cccs2)nc2ccsc12,-19.9% (inactive)
19,COc1ccc(NC(=O)Nc2ccc3c(c2)OC[C@@H](C)NC[C@@H](C)[C@H](OC)CN(C)C3=O)cc1,-1.22% (inactive)
20,COc1cccc(S(=O)(=O)Nc2ccc3c(c2)[C@@H]2C[C@@H](CC(=O)NCc4ccc(Cl)cc4)O[C@H](CO)[C@@H]2O3)c1,10.3% (inactive)
21,O=C(C[C@H]1C=C[C@@H](NC(=O)C2CC2)[C@H](CO)O1)NCC1CC1,2.9% (inactive)
22,CS(=O)(=O)N1[C@H](C#N)[C@H](c2ccc(C#CC3CC3)cc2)[C@H]1CO,-26.1% (inactive)

row,Compound,inhibition
1,NCCCCCC(=O)N/N=C/c1ccc2nccnc2c1,87.9% (active)
2,CN(Cc1ccccc1F)c1cc2c(c3c1ccn3C)C1CCC2O1 (centres undefined),61% (active)
3,O=C(NCCN1CCOCC1)c1ccc2c(c1)N(Cc1cccc(Cl)c1)C(=O)c1ccccc1S2(=O)=O,-15.4% (inactive)
4,COc1ccc(NC(=S)SC)cc1OC,-5.52% (inactive)
5,C[C@@H]1CN([C@H](C)CO)C(=O)Cc2cc(N(C)C)ccc2O[C@H]1CN(C)S(C)(=O)=O,-4.07% (inactive)
6,Cc1ccc2nc(CN(C)C(=O)[C@@H](Cc3ccccc3)NC(=O)[C@H]3O[C@@H](n4ccc(=O)[nH]c4=O)[C@H](O)[C@@H]3O)[nH]c2c1,5.6% (inactive)
7,O=C(Nc1ccccc1)[C@@H]1[C@@H](CO)[C@@H]2Cn3c(cccc3=O)[C@@H]2N1C(=O)C1CC1,2.14% (inactive)
8,CC(=O)N(C)C[C@H]1Oc2ncc(C#CC3(O)CCCC3)cc2C(=O)N([C@@H](C)CO)C[C@@H]1C,9.64% (inactive)
9,CC(C)NC(=O)Nc1ccc2c(c1)C(=O)N([C@@H](C)CO)C[C@H](C)[C@@H](CN(C)S(C)(=O)=O)O2,-11% (inactive)
10,C[C@@H]1CN([C@H](C)CO)C(=O)c2cccc(NC(=O)Nc3ccc4c(c3)OCO4)c2O[C@H]1CN(C)S(=O)(=O)c1ccc(Cl)cc1,-13.7% (inactive)
11,CC(C)NC(=O)N1C[C@@H]2[C@H](c3ccccc31)[C@H](CO)N2C(=O)C1CCCC1,0.805% (inactive)
12,O=C1CCC(C(=O)OCC(=O)Nc2ccc(OC(F)F)cc2)=NN1,54.8% (active)
13,C[C@@H]1CCCCO[C@H](CN(C)Cc2ccccc2)[C@H](C)CN([C@@H](C)CO)C(=O)c2cc(NS(=O)(=O)c3ccccc3)ccc2O1,7.51% (inactive)
14,CN(C)CC(=O)Nc1ccc2c(c1)[C@@H]1C[C@H](CC(=O)NCc3ccc(-c4ccccc4)cc3)O[C@@H](CO)[C@@H]1O2,43.1% (inactive)
15,O=C(C1CCCCC1)N1C[C@@H]2N[C@H](C1)C2c1ccc(-c2cccc(F)c2)cc1 (some centres undefined),61% (active) and 30.9% (inactive)
16,CCCc1ccc(OCC(O)CN2CCN(C(=O)OCC)CC2)cc1 (centres undefined),-8.19% (inactive)
17,CN(C)C(=O)C[C@@H]1C[C@@H]2c3cc(NC(=O)C4CCOCC4)ccc3O[C@@H]2[C@@H](CO)O1,-0.675% (inactive)
18,COc1cccc(S(=O)(=O)N2C[C@@H]3N[C@H](C2)C3c2ccc(-c3cccc(C(=O)N(C)C)c3)cc2)c1 (some centres undefined),10.5% (inactive) and 16.9% (inactive)
19,COC(=O)N(C)C[C@@H]1OCc2cnnn2CCCC(=O)N([C@@H](C)CO)C[C@@H]1C,0.525% (inactive) and 0.31% (inactive)
20,C[C@H](NC(=O)C[C@@H]1C=C[C@H](NC(=O)CN2CCOCC2)[C@H](CO)O1)c1ccccc1,3.29% (inactive)

# Source: PubChem BioAssay AID651710 (Broad Institute, 2012)
